From PubChem BioAssay (NCATS) come the findings set out here.

Test [1] can be described thus: qHTS for Inhibitors of the Functional Ribonucleoprotein Complex (vRNP) of Lassa (LASV) Arenavirus: LASV Primary Screen - GLuc reporter signal (AID 1347082; calls by dose curve; tested in HEK293 reporter line; also: series mostly up to about 57 µM; nearly all actives have a fitted effect of over 60% in size). In general terms: qHTS replaces the single test concentration by a dilution series.
A short description of test [2]: qHTS for Inhibitors of the Functional Ribonucleoprotein Complex (vRNP) of Lassa (LASV) Arenavirus: Viability assay - alamar blue signal for LASV Primary Screen (AID 1347083; calls by dose curve; tested in HEK293 reporter line; also: nearly all actives have a fitted effect of over 80% in size; also: potency is read from the fitted curve at half-maximal effect).
A short description of test [3]: qHTS for Inhibitors of the Functional Ribonucleoprotein Complex (vRNP) of Lymphocytic Choriomeningitis Arenaviruses (LCMV): Viability assay - alamar blue signal for LCMV Primary Screen (AID 1347085; calls by dose curve; tested in HEK293 reporter line; also: nearly all actives have a fitted effect of over 80% in size; also: potency is read from the fitted curve at half-maximal effect).
The target in test [4] is Nucleoprotein (Lymphocytic choriomeningitis virus (strain Armstrong)) (UniProt P09992). Kind of test: qHTS for Inhibitors of the Functional Ribonucleoprotein Complex (vRNP) of Lymphocytic Choriomeningitis Arenaviruses (LCMV): LCMV Primary Screen - GLuc reporter signal (AID 1347086). Also: series mostly up to about 57 µM; nearly all actives have a fitted effect of over 70% in size.
For test [5], the target named is Parathyroid hormone/parathyroid hormone-related peptide receptor (Homo sapiens) (UniProt Q03431). Kind of test: qHTS for PTHR1 Agonists: Optimization Screen against the NCGC LOPAC library (AID 1347079; active = well fitted curve in the direction sought with a large enough effect; an effect the other way counts as inactive or inconclusive;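 also: GloSensor cAMP luminescence in HEK-293 GP2 cells expressing human PTHR1 with IBMX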). The essentials:
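HEK-293 GP2 cells, PTHR1 + GloSensor cAMP; 3000 cells/well, o/n. Luciferin + IBMX 0.5mM each (stock), 1 hr 37C. Cpd titration, 1 hr 37C. Lum after 15 min RT. Ctrl M-PTH(1-15) top 10uM.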

A short description of test [6]: qHTS of pediatric cancer cell lines to identify multiple opportunities for drug repurposing: Primary screen for TC32 cells (AID 1347089; active = well fitted curve in the direction sought with a large enough effect; an effect the other way counts as inactive or inconclusive; also: nearly all actives have a fitted effect of over 60% in size). The essentials:
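A viability screen of TC32 cells was run over 48 h, with primary MIPE doses spanning 0.78 nM–46 µM and NPC doses 0.59 nM–46 µM. ATP luminescence (CellTiter-Glo) served as the read-out.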

Test [7] is described as follows: qHTS of pediatric cancer cell lines to identify multiple opportunities for drug repurposing: Primary screen for DAOY cells (AID 1347090; active = well fitted curve in the direction sought with a large enough effect; an effect the other way counts as inactive or inconclusive; also: nearly all actives have a fitted effect of over 55% in size; also: potency is read from the fitted curve at half-maximal effect). The essentials:
(§1)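 Viability measured as metabolically active cells via CellTiter-Glo luminescence following 48 hours of compound exposure, 11-point dilutions in confirmatory testing. 500-1,000 cells/well plated 5 hours before dosing; controls were DMSO and 2.3 µM bortezomib.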

Test [8] is described as follows: qHTS of pediatric cancer cell lines to identify multiple opportunities for drug repurposing: Primary screen for SJ-GBM2 cells (AID 1347091; active = well fitted curve in the direction sought with a large enough effect; an effect the other way counts as inactive or inconclusive). A digest of the protocol: as §1
A short description of test [9]: qHTS of pediatric cancer cell lines to identify multiple opportunities for drug repurposing: Primary screen for A673 cells (AID 1347092; active = well fitted curve in the direction sought with a large enough effect; an effect the other way counts as inactive or inconclusive; also: nearly all actives have a fitted effect of over 45% in size; also: potency is read from the fitted curve at half-maximal effect). A digest of the protocol: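 Titration-based qHTS on A673 cells: MIPE compounds spanned 11 points (0.78 nM to 46 µM final), NPC compounds 8 points (0.59 nM to 46 µM final). Viability after 48 h was measured by ATP luminescence.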

Test [10] can be described thus: qHTS of pediatric cancer cell lines to identify multiple opportunities for drug repurposing: Primary screen for SK-N-MC cells (AID 1347093; active = well fitted curve in the direction sought with a large enough effect; an effect the other way counts as inactive or inconclusive; also: potency is read from the fitted curve at half-maximal effect). The essentials:
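Metabolically active cells were quantified by ATP-dependent luminescence (CellTiter-Glo, 15 min at room temperature) following 48 h treatment. Cells had been plated at 500-1,000 per well and settled for 5 h beforehand.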

Results filed as inconclusive are left out. Activity calls are given as the source filed them. Unless noted, calls follow the shape of the full dose curve.

Sequence of Parathyroid hormone/parathyroid hormone-related peptide receptor (Homo sapiens) (Q03431 whole entry, looked up): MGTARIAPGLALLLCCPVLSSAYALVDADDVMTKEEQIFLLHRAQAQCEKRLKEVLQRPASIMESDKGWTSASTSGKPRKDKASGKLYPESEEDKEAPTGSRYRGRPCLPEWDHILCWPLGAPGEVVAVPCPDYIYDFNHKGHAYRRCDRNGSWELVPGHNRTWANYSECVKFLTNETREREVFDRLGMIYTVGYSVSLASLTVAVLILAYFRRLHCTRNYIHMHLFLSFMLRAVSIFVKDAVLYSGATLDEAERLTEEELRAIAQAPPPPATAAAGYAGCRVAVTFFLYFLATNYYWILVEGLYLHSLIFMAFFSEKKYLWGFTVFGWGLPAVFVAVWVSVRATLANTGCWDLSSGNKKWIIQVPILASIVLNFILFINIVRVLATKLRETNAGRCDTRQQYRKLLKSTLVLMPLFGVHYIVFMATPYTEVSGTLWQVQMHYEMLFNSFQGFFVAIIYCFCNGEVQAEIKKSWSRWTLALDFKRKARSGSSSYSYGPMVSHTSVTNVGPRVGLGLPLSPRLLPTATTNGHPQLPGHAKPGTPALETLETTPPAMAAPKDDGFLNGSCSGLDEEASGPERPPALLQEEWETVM
Sequence of Nucleoprotein (Lymphocytic choriomeningitis virus (strain Armstrong)) (P09992 whole entry, looked up): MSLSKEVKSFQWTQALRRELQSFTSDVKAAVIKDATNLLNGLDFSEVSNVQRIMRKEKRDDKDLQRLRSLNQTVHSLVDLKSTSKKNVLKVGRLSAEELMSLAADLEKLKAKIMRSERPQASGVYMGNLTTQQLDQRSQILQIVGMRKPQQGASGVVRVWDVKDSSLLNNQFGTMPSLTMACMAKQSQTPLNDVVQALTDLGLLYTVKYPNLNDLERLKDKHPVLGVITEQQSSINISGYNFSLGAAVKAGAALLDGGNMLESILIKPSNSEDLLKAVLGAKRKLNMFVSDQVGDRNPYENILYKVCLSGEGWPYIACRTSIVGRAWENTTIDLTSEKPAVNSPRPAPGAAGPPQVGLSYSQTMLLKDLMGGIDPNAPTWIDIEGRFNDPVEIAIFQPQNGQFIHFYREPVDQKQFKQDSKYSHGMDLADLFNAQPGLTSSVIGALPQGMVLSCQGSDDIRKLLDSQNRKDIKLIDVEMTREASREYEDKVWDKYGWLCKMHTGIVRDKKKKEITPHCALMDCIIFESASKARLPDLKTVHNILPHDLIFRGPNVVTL

On to `C[C@]12C=CC(=O)C=C1CC[C@@H]1[C@@H]2CC[C@]2(C)OC(=O)CC[C@@H]12`, for which the Potency result in [1], in test [2], in test [3] and in test [4] was “inactive” each time.

With `CC(C)CC(NP(=O)(O)O[C@@H]1O[C@@H](C)[C@H](O)[C@@H](O)[C@H]1O)C(=O)NC(Cc1c[nH]c2ccccc12)C(=O)O` (stereo partly drawn), the Potency result in test [1], in test [2], in [3] and in test [4] was “inactive” in each case.

Turning to `NCCc1ccc(S(=O)(=O)F)cc1`, the Potency result in test [5], in test [1], in test [2], in [3] and in test [4] was “inactive” in each case.

Regarding `CCCSP(=O)(OCC)SCCC`, the Potency result in test [2], in test [3], in test [7], in [9] and in test [10] was “inactive” each time. Further, the molecule was called inactive in test [6] and in test [8].

Consider `CCCn1c(C)c(C(=O)c2ccc3ccccc3c2)c2ccccc21`, for which the Potency entry in test [5], in test [1], in test [2], in test [3] and in test [4] was “inactive” in each case.

`NC(=O)c1cc(N2CC2)c([N+](=O)[O-])cc1[N+](=O)[O-]`: the Potency result in [5], in test [1], in test [2] and in [4] was “inactive” throughout.

Regarding `C[N+](C)(C)CC#CCOC(=O)Nc1cccc(Cl)c1`, the Potency result in test [5], in [1], in test [2], in test [3] and in [4] was “inactive” in each case.

Turning to `C[N+]1(C)[C@@H]2CC(OC(=O)[C@H](CO)c3ccccc3)C[C@H]1[C@H]1O[C@@H]12` (stereo partly drawn), the Potency entry in [1], in test [2], in test [3] and in [4] was “inactive” each time.

Turning to `CCNC(=O)[C@H]1O[C@@H](n2cnc3c(N)ncnc32)[C@H](O)[C@@H]1O`, the Potency entry in [5], in test [1], in test [2], in test [3] and in test [4] was “inactive” in each case.

On to `O=P(O)(O)C(Cl)(Cl)P(=O)(O)O`, for which the Potency result in test [1], in test [2], in test [3] and in test [4] was “inactive” each time.

`CCCCCCC(C)(C)c1ccc([C@@H]2C[C@H](O)CC[C@H]2CCCO)c(O)c1`: the Potency entry in test [5], in test [1] and in [3] was “inactive” each time.

As to `C/C(O)=C(\C#N)C(=O)Nc1cc(Br)ccc1Br`, the Potency entry in test [5], in test [1], in test [2], in test [3] and in test [4] was “inactive” throughout.

As to `C[N+]1(C)CCC(OC(=O)C(c2ccccc2)c2ccccc2)CC1`, the Potency result in test [1], in test [2], in test [3] and in [4] was “inactive” throughout.

Consider `C=CCN(C1=NCCN1)c1c(Cl)cccc1Cl`, for which the Potency entry in test [5], in test [1], in test [2], in [3] and in test [4] was “inactive” in each case.

On to `CC12NC(Cc3ccccc31)c1ccccc12` (stereo not drawn), for which the Potency result in test [5], in test [1], in test [2], in [3] and in test [4] was “inactive” each time.

In the case of `CN1[C@H]2CC[C@@H]1[C@@H](C(=O)O)[C@@H](OC(=O)c1ccccc1)C2`, the Potency result in test [1], in test [2], in [3] and in test [4] was “inactive” throughout.

Turning to `CN(C)[C@@H]1C(=O)C(C(N)=O)=C(O)[C@@]2(O)C(=O)C3=C(O)c4c(O)ccc(Cl)c4[C@@](C)(O)[C@H]3C[C@@H]12`, the Potency entry in test [1], in [2], in test [3] and in test [4] was “inactive” throughout.

For `c1ccc2cc(CC3=NCCN3)ccc2c1`, the Potency entry in [5], in test [1], in [2], in [3] and in test [4] was “inactive” throughout.

Regarding `C[CH2][Hg][S]c1ccccc1C(=O)O`, the Potency entry in test [1], in [2], in test [3] and in test [4] was “inactive” each time. In addition, the Potency in [7] was 2660 nM (active); in test [9], 841 nM (active); in test [10], 668 nM (active).

Regarding `COc1ccc2c(c1)c(CCN1CCOCC1)c(C)n2C(=O)c1cccc(Cl)c1Cl`, the Potency result in test [1] and in test [2] was “inactive” in each case.

Take `CC1=C2C[C@H]3[C@@H](CC=C4C[C@@H](O)CC[C@@]43C)[C@@H]2CC[C@]12O[C@@H]1C[C@H](C)CN[C@H]1[C@H]2C`: the Potency result in test [1], in [2], in test [3] and in test [4] was “inactive” each time.

Regarding `COc1ccc2c(c1)[C@@]13CCCC[C@H]1[C@@H](C2)NCC3`, the Potency entry in [5], in [1], in [2], in [3] and in [4] was “inactive” throughout.

`Oc1ccc2c3c1O[C@H]1c4oc5ccccc5c4C[C@@]4(O)C(C2)N(CC2CC2)CCC314` (stereo partly drawn): the Potency entry in test [5], in test [2] and in test [3] was “inactive” throughout.

For `O=C/C=C/c1ccccc1`, the Potency result in test [1], in test [2], in [3] and in test [4] was “inactive” throughout.

Take `CN[C@H]1C[C@@H](N)[C@H](O)[C@@H](O[C@@H]2O[C@H](CO)[C@H](O)[C@@H]3OC4(O[C@H]23)O[C@H](C(N)CO)[C@H](O)[C@H](O)[C@H]4O)[C@@H]1O` (stereo partly drawn): the Potency entry in [1], in test [2], in [3] and in [4] was “inactive” each time.

In the case of `c1ccc2c(c1)[I+]c1ccccc1-2`, in [5], the Potency result was “inactive”. In addition, the Potency in test [2] was 1580 nM (active); in test [3] it was 6310 nM (active).

Take `O=[N+]([O-])/C=C/c1ccc2c(c1)OCO2`: the Potency result in test [5], in [1], in [3] and in test [4] was “inactive” throughout.

Consider `CCN(CC)c1ncnc2c1ncn2[C@@H]1O[C@H](COP(=O)(O)OP(=O)(O)C(Br)(Br)P(=O)(O)O)[C@@H](O)[C@H]1O`, for which the Potency entry in test [1], in [2], in [3] and in test [4] was “inactive” in each case.

`CC1OC1P(=O)(O)O` (stereo not drawn): the Potency result in test [1], in test [2], in [3] and in test [4] was “inactive” in each case.

For the molecule `NNC(N)=O`, the Potency entry in [5], in [1], in test [2], in test [3] and in [4] was “inactive” each time.

Consider `N#CCCN`, for which the Potency entry in test [5], in test [1], in test [2], in test [3] and in test [4] was “inactive” each time.

On to `Cc1c2ccncc2c(C)c2c1[nH]c1ccccc12`, for which the Potency result in [5], in [1] and in test [4] was “inactive” throughout.

On to `COC1=CC=C2[C@H]3Cc4ccc(OC)c5c4[C@@]2(CCN3C)[C@H]1O5`, for which the Potency result in test [2], in test [3] and in [4] was “inactive” throughout.

`O[C@H]1[C@H]2[C@H](O)CCCN2C[C@H]1O`: the Potency entry in test [1], in test [2], in test [3] and in [4] was “inactive” in each case.

For the molecule `N#C/C(=C/c1ccc(O)c(O)c1)C(N)=S`, the Potency entry in [1], in test [2], in test [3] and in test [4] was “inactive” each time.

In the case of `O=C1C=CC(=O)C=C1`, the Potency entry in test [5], in test [2] and in test [3] was “inactive” in each case.
